# CBX7 inh: inhibitors of human CBX7 binding to H3K27me3 peptide. O95931. AlphaScreen His6-CBX7 / biotin-H3K27me3 peptide binding; stronger effect = lower value. actives 1.1% (n = 66,000). normalised signal (fraction of DMSO) (test concentration not listed). AID 1224903; in the data active = normalised signal below about 0.5
# Target sequence (O95931 whole entry, looked up): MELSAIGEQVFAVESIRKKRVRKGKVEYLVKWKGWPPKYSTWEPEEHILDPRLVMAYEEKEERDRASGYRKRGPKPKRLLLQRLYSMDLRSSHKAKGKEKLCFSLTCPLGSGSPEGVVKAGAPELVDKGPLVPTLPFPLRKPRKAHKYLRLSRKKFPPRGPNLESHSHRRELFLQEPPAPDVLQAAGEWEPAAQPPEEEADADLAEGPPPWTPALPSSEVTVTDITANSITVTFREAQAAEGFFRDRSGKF
# A number is an active result; n = inactive. This excerpt belongs to a sample that is enriched for hits.
SMILES,CBX7 inh
Cc1ccc2c(c1)N(CCC(=O)NCc1ccccn1)C(=O)CO2,0.34
Cc1[nH]nc(-c2ccc(O)c(C)c2O)c1Oc1ccccc1,n
CCCCN(CCCC)S(=O)(=O)c1ccc(C(=O)Nc2nnc(-c3cccs3)o2)cc1,n
Cc1cc(C)cc(NC(=O)C2CCN(c3nn4c(=O)cc(C)nc4s3)CC2)c1,n
COc1cc(/C=C/c2cc(C(F)(F)F)[nH]c(=O)n2)ccc1OCc1ccc(Cl)cc1Cl,0.26
O=C(CCN1C(=O)COc2ccccc21)NCc1ccccc1Cl,n
O=c1[nH]c2ccc(NCc3ccc(F)cc3)cc2[nH]1,n
CCOc1ccc(CNc2ccc3c(c2)ncn3-c2ccc(OC)cc2)cc1,n
Cc1ccc2nsnc2c1NC(=O)c1cc(Br)ccc1Cl,n
CCOc1ccc(Nc2nc(-c3ccc(OC)c(F)c3)cs2)cc1,n
Clc1ccc(-c2nnc(-c3cccs3)c3conc23)cc1,n
O=C(NCc1ccc(F)cc1)C1CCN(c2nnc(-n3cccc3)s2)CC1,n
O=C(NCCC1=CCCCC1)C1CCN(c2nnc(-n3cccc3)s2)CC1,n
Cc1ccc2nsnc2c1NC(=O)c1ncn[nH]1,0.452
Cc1ccccc1Nc1c(-c2ccccn2)nc2ccc(Br)cn12,n
Cc1ccc(NC(=O)CSc2nccn2-c2ccc(F)cc2)cc1Cl,n
Cc1ccc2[nH]c3c(c2c1)CCCC3NCc1ccc(F)cc1 (configuration not stated),0.43
COc1ccc(-n2cnc3cc(NCc4ccc(OC)c(OC)c4)ccc32)cc1,n
COc1ccc(C(O)Cn2c(=N)n(CCCN(C)C)c3ccccc32)cc1 (configuration not stated),n
Cc1c(C(=O)NCCC(C)C)oc2ccc(S(=O)(=O)N3CCC4(CC3)OCCO4)cc12,n
CCCC(=O)NCCc1nc2ccccc2n1Cc1ccccc1C,n
COc1ccc2c(c1)c(/C=C/c1nc3ccccc3c(=O)n1-c1ccccc1OC)c(C)n2C,n
CCc1ccc2oc(-c3cccc(NC(=O)c4ncn[nH]4)c3)nc2c1,0.0127
COc1ccc(-c2cc(C(F)(F)F)nc(N3CCCCCC3)n2)cc1,n
Cc1c(CNC(=O)c2cc(-c3ccc4c(c3)OCO4)nc3ccccc23)cnn1C,n
SMILES,CBX7 inh
Fc1ccc(C(c2ccc(F)cc2)N2CCN(CCCc3c[nH]c4ccccc34)CC2)cc1,0.49
CCc1ccc(OCc2nc(-c3cccnc3)no2)c(Br)c1,n
CCCCOc1ccc(-c2nc(-c3ccccc3Cl)no2)cc1,n
CCC(=O)N1CCc2cc(S(=O)(=O)N3CCN(c4cccc(C(F)(F)F)c4)CC3)ccc21,n
CCOc1ccc(NC(=O)CSc2nc(NCCc3ccccc3)c3ccccc3n2)cc1,n
CN(c1ccccc1)S(=O)(=O)c1ccc(C(=O)Nc2nc(-c3ccc(Cl)cc3)cs2)cc1,n
Clc1ccc(-c2nnc(Nc3ccc4c(c3)OCO4)c3ccccc23)cc1,n
COc1ccc(Cl)cc1NC(=O)CSc1nccn1-c1ccc(F)cc1,0.4
CCCCOc1cccc(-c2nc3c(C(=O)OC)c[nH]n3c2NC2CCCCCC2)c1,0.46
O=C(Nc1cccc(C(F)(F)F)c1)c1cc2nc(-c3cccs3)cc(C(F)(F)F)n2n1,n
CCc1ccc(-c2ccc(C(=O)Nc3ccc(OC)cc3)cc2)nc1,n
COc1ccc2nc(NC(=O)Cn3c(C)cc4ccccc4c3=O)sc2c1,n
CCc1cc(-c2n[nH]c(C)c2Oc2ccccc2)c(O)cc1O,0.408
COc1cccc(-n2c(=O)c3sccc3n(CC(=O)NCCc3ccc(S(N)(=O)=O)cc3)c2=O)c1,n
CCC(=C(c1ccc(OC)cc1)c1ccc(OC)cc1)c1cn(CCCN(C)C)c2ccccc12,0.273
Cc1ccc(Cl)cc1NC1c2ncccc2C(=O)N1Cc1ccc(F)cc1 (configuration not stated),n
Cc1ccc(-n2ncc3c(NCCO)ncnc32)c(C)c1,n
O=C(c1nsnc1-c1ccccc1O)N1CCCC1,n
Cc1ccc(-n2cc(-c3ccc4c(c3)OCO4)nc2SCC(=O)Nc2ccccc2)cc1,n
O=C(Nc1c2c(nn1-c1ccc(F)cc1)CS(=O)(=O)C2)c1cccc(F)c1,n
Cc1cccc(NC(=O)c2sc3ncn(CC(=O)N4CCCCC4C)c(=O)c3c2C)n1 (configuration not stated),n
Cc1ccc(NC2c3ncccc3C(=O)N2Cc2ccc(F)cc2)cc1C (configuration not stated),n
CCCn1cnc2cc(NCc3ccccc3OC)ccc21,n
CCc1nnc(NC(=O)c2cc(OC)c(OC)c(OC)c2)s1,n
O=S(=O)(c1ccccc1)c1nc(-c2ccccc2F)oc1N1CCCCC1,0.49
COc1ccc(CCN2C(=O)N(c3ccccc3)C(=O)C2CC(=O)Nc2ccccc2)cc1 (configuration not stated),n
COc1ccc(-c2cc3ccccc3n2CC(O)CN2CCN(CCO)CC2)cc1 (configuration not stated),n
Cc1ccccc1-c1nc(CS(=O)(=O)CC(=O)N2CCN(Cc3ccccc3)CC2)c(C)o1,n
